Measurements as given in the supplement of paper PMC3334620.
In all, about 33,000 sequences were measured (“E-score (-0.5 to 0.5)”: median about -8e-05, highest 2% from about 0.23 on). The entries come from a sample that favours the highest values as a whole.

Each sequence was assayed against T1, Nrg2 (UniProt P38082) (assay: PBM E-score (8-mer binding enrichment) (E-score (-0.5 to 0.5)); higher = stronger / more preferred TF binding). Conditions: protein concentration: 100 nM; construct: GST-full length.
T1 sequence: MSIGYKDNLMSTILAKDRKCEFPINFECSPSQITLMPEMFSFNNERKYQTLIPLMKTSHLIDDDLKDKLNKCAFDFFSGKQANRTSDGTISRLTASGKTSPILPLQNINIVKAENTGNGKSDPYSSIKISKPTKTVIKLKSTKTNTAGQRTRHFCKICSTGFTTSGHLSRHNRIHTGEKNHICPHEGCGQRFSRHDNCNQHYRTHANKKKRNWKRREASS
Procedure: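 Universal 'all 10-mer' protein binding microarrays (Agilent AMADID 015681) probed with GST-tagged S. cerevisiae TFs (full-length or DBD) made by in vitro transcription/translation (PURExpress), about 100-200 nM. Bound TF was detected with fluorescent anti-GST. Each ungapped 8-mer (which stands for itself and its reverse complement) is scored by the PBM enrichment score (E-score), a modified Wilcoxon-Mann-Whitney statistic from -0.5 to +0.5, computed with the Universal PBM Analysis Suite. Scale: above 0.35 generally sequence-specific binding.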

Sequence | PBM E-score
ATAAAAAA | 0.0337
TCATTAAA | 0.35
AGGGTCAT | 0.132
TACAAGCA | 0.121
AGGGGGTC | -0.163
GGGCGCCC | 0.282
AAGACGGT | -0.161
AAGACCCT | 0.291
AGCAGCCA | 0.0226
ATCCCATA | -0.0872
CCTCTCTA | -0.294
ATGGCAGG | 0.12
CGGCAGAA | 0.154
CGAGTGCA | 0.0846
ATAAATAA | 0.237
AACTAAAA | 0.0978
AGCTACAC | 0.0938
CATCTCAA | -0.0442
AACGCGCG | 0.319
AAATCACT | 0.124
CAACAGGG | 0.312
ATGAAGTA | 0.0961

Sequence | PBM E-score
CACAGGGC | 0.179
GATAAATC | 0.023
CGACATCA | 0.0768
AAGCGCTT | 0.303
ACCTCGCG | 0.116
CGCAAGAA | 0.299
CGGGTTTA | 0.104
GGTTCAAA | 0.0475
AATGACGG | 0.125
ATAAAAGG | -0.128
AAACAATT | 0.137
ACCAACAG | -0.00807
ATACGCAG | -0.235
ATGCAAGC | 0.0922
CAGCAACG | 0.251
GATTGGCA | -0.0954
CTGGCGCA | -0.117
CTCATCCC | -0.234
GGGTCCAC | 0.301
GGAGAGGA | -0.215
GGTCGCGA | 0.242
AGGGCCCA | 0.359

Sequence | PBM E-score
CCTGACCA | 0.142
ATCTAACC | 0.0422
ACTCATTA | 0.268
AGCCTGGG | -0.159
AGGCTGAA | -0.0879
GTATGCGA | 0.136
CCTCCTCC | -0.283
CCTGGGTA | -0.159
TCACTACA | 0.24
CATATATA | 0.205
ACTTGAGC | -0.295
GCGGTCCA | -0.159
ATGCGACA | 0.0603
CAAATATC | 0.256
CCGAACGC | 0.0363
CTGTCGAC | -0.0435
ATTCTTTA | -0.0742
GTCGCGAC | 0.37
GCTCCCAA | -0.0754
AACAGGCC | -0.202
CTAATTGA | 0.0446
CCACTGTA | 0.064

Sequence | PBM E-score
CACCCTTA | 0.147
AAGGCCTC | -0.0691
AAGGACTC | -0.0561
AACGTAGG | -0.148
CTGGGTCC | -0.288
AGGGTTAC | -0.14
CTATCTAC | 0.00786
AGGCTGAG | -0.0549
ACCACAAT | -0.0522
AAAGGAAA | 0.0754
AAGGAAAG | -0.137
AGGGGTCA | 0.128
TAAAGCCA | 0.0522
GGACGCCA | -0.149
CTAGTTGA | 0.128
ACCCTGGC | 0.338
AACCCGAA | 0.0237
GCATGATA | 0.0399
ACCTATAT | 0.236
GGCCTAAC | 0.0899
CACTAAAA | 0.256
ATTGGAGG | -0.149

Sequence | PBM E-score
CATCAGGC | -0.00739
CACGGATA | 0.235
CCGAACCA | -0.00203
CTTGGAAA | 0.0285
GAATTTGC | 0.172
ACTCGCCT | 0.063
ATATACTC | 0.0973
CCGCTAAA | 0.0162
AAATTATA | 0.175
CGCGACCA | 0.23
CGGAGATA | 0.0572
ATTGATAC | 0.274
GTAGGTAA | 0.00715
AGTCGCGA | 0.226
CTATATAG | 0.00641
ATTGAACG | -0.0983
GAGCAAGA | -0.00443
AGTAGGTC | -0.219
CTATCTCA | 0.0251
CCACTACA | 0.045
CGCGCGAG | 0.245
